Laboratory results from PubChem BioAssay AID720514 (Broad Institute, 2013).
Hit rate of the full screen: of about 2,100 compounds, about 300 (14%) were called active. About 2% were inconclusive and are not listed.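 Rule for the calls: active = every replicate test run called active, with the signal falling and half-maximal concentration within twice the top valid dose; inconclusive = the replicate test runs disagree in their calls; inactive = every test run inactive, including effects in the opposite direction.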 The list is a sample of the results. Measured potencies and affinities stand elsewhere.

Test: inhibitors of PGC1a acetylation in cells, dose response, cell-based, cherry-picked samples (AID 720514);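 note: 0% = neutral control wells and -100% = positive control wells; actives lower the acetylation signal so they count as inhibitors of PGC1a acetylation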
Settings: U2OS PGC1a acetylation, AlphaLISA, overnight; series mostly up to 19.5 µM; activity change, negative = inhibition: at the top concentration

Activity change, negative = inhibition, inactive:
Fc1ccc(CN(Cc2ccccc2)C(c2cccs2)c2nnnn2C2CCCCC2)cc1 (configuration not stated) 48.1%
O=C(NCc1ccc(Cl)cc1)C1CCC(CNc2c(N3CCCC3)c(=O)c2=O)CC1 (configuration not stated) 45.9%
Cc1cccc(Oc2nccc(C(F)(F)F)c2C(=O)Nc2ccc(F)cc2F)c1 48.5%
c1coc(CN(Cc2cccs2)Cc2nnnn2C2CCCCC2)c1 72.5%
C[C@@H](c1ccccc1)N1Cc2ccccc2Oc2cc(Br)ccc2S1(=O)=O 51%
C=C[C@H]1C(C(=O)OCC)=CC[C@@H](c2ccccc2)N1S(=O)(=O)c1ccc(C)cc1 85.6%
CCOC(=O)C1=CC[C@@H](c2ccc(F)cc2)N(S(=O)(=O)c2ccc(C)cc2)[C@H]1c1ccccc1 95.3% [at 10 µM]
O=C(Nc1cccnc1)c1ccc(Oc2ccccc2)cc1 239%
Nc1ccc(N2CCCCC2)cc1N1CCCCC1 111%
O=C(Nc1cccnc1)c1ccc(Br)s1 197% [at 5 µM]
Cc1ccc2[nH]c(=O)c(CN(Cc3ccc4c(c3)OCO4)Cc3nnnn3C3CCCC3)cc2c1 32.4%
O=C(Nc1ccc(F)cc1)N1CC(=O)N2[C@@H](CO)[C@H](c3ccc(Br)cc3)[C@@H]2C1 29% [at 21 µM]
O=C(c1ccc(F)cc1)N1CC(=O)N2[C@H](CO)[C@@H](c3ccc(C#CCC4CCCC4)cc3)[C@@H]2C1 14.4% [at 21 µM]
CC(C)CC#Cc1ccc([C@@H]2[C@H](CO)N3CCCCN(S(=O)(=O)Cc4ccccc4)C[C@@H]23)cc1 35.4% [at 5 µM]
Cc1cccc(OC2(c3ccccc3)OC(=O)c3ccccc32)c1C (configuration not stated) 90.7%
O=C(COc1cccnc1[N+](=O)[O-])NCCc1ccc(Cl)cc1 38.7%
COc1cccc(-c2ccc(C3[C@@H]4CN(S(=O)(=O)c5cccc(OC)c5)C[C@H]3N4)cc2)c1 (some centres not stated) 64.4%
COc1ccccc1-c1ccc(C2[C@@H]3CN(Cc4cccc(F)c4)C[C@H]2N3)cc1 (some centres not stated) 55.2%
N#Cc1ccccc1S(=O)(=O)N1CCN(Cc2cc3c(cc2Br)OCCO3)CC1 120%
CC(C)(C)c1ccc(NC(=O)N2CCCN(c3ccc([N+](=O)[O-])cn3)CC2)cc1 187%
Cc1ccc(O)c(C(=O)c2cnc3c(c2)CN(CCC(C)C)C(=O)N3)c1 53.6%
COc1ccc(Cc2nc(-c3ccc(NC(=O)c4cccnc4)cc3)no2)cc1 207%
C=CCn1c(=NC(=O)c2ccc(S(=O)(=O)N3CCCC3)cc2)sc2cc(NC(C)=O)ccc21 44.8%
CCOCCn1c(CN(Cc2ccccc2)Cc2ccccc2)nc2c1c(=O)[nH]c(=O)n2C 53.2%
N#Cc1ccc(Oc2cccnc2)cc1C#N 106%
COc1ccc(NC(=O)C(=O)NCCC2CCCCN2S(=O)(=O)c2cccs2)cc1 (configuration not stated) 27.4%
COc1ccccc1-c1ccc2c(c1)C(C)(Cc1ccc(OC(F)(F)F)cc1)C(=O)N2 (configuration not stated) 41.4%
O=C1Nc2cc(S(=O)(=O)N3CCCC3)ccc2N2CCCC12 (configuration not stated) 63.7%
Cc1cc(N2CCC(C(N)=O)CC2)nc(-c2ccccc2)n1 43.1%
CCOC(=O)CC(S(=O)(=O)c1ccccc1)S(=O)(=O)c1ccccc1 105%
COc1ccc(C(C)(O)c2nc(-c3ccc(S(C)(=O)=O)cc3)cs2)cc1 (configuration not stated) 112%
COc1ccc(CNc2ccc(-c3ccc(OC)cc3)nn2)cc1 105%
CCOC(=O)C1=C[C@@H](C(C)C)N(S(=O)(=O)c2ccc(C)cc2)[C@H]1c1ccc(C(F)(F)F)cc1 111%
COc1ccc(CCNCc2ccc(-c3ccccc3)cc2)cc1OC 36.3%
O=C1C=C(c2cc3ccccc3s2)CCC1 155%
O=C(c1cccs1)N1CCN(c2nnc(-c3ccccc3)c3ccccc23)CC1 84.9%
N=c1n(CCN2CCCC2)c2ccccc2n1CC(O)c1ccc(Cl)c(Cl)c1 (configuration not stated) 54.5%
O=C(c1ccco1)N1CCN(c2nnc(-c3ccccc3)c3ccccc23)CC1 55.7%
Cc1cccc2cc(CN(Cc3ccc(F)cc3)Cc3nnnn3C3CCCC3)c(=O)[nH]c12 39.1%
Oc1ccc(C[C@@H]2CNCCN2CCC23CC4CC(CC(C4)C2)C3)cc1 47.7% [at 10 µM]
CCn1nc(C)c(CN2CCc3c([nH]c4ccccc34)C2C(C)(C)C)c1C (configuration not stated) 81.8%
CCOC(=O)C1(Cc2ccccc2)CCN(Cc2cccc(OC)c2O)CC1 118%
Cc1cc(C)c2c(-n3cccc3)c(C(=O)NNS(=O)(=O)c3ccccc3)sc2n1 99.1%
C[C@H]1CN([C@@H](C)CO)C(=O)CCCn2cc(nn2)CO[C@H]1CN(C)S(=O)(=O)c1ccc(Cl)cc1 24.9% [at 21 µM]
Cc1cccc(S(=O)(=O)N(C)C[C@@H]2OCc3cn(nn3)CCCC(=O)N([C@H](C)CO)C[C@H]2C)c1 7.15%
CC(=O)CCS(=O)(=O)c1ccc(C)c(C)c1 117%
O=C(C[C@@H]1C[C@@H]2c3cc(NC(=O)Nc4ccccc4F)ccc3O[C@@H]2[C@@H](CO)O1)NCc1ccc(Oc2ccccc2)cc1 31.4%
COC(=O)C[C@@H]1C[C@H]2c3cc(NC(=O)Nc4ccc(C(F)(F)F)cc4)ccc3O[C@H]2[C@H](CO)O1 90.3%
COc1ccc(CC(CC(=O)O)C(=O)Nc2ccc(OC)cc2)cc1 (configuration not stated) 32.5%
COc1ccc(CCNC(=O)COc2ccc(S(=O)(=O)N3CCCC3)cc2)cc1 40.7%
CCn1c(SC/C=C/c2ccccc2)nnc1-c1cccs1 41.8%
CC(=O)c1ccc(N2CCN(C(=O)C(=O)c3c(C)[nH]c4ccccc34)CC2)cc1 209% [at 5 µM]
CC(=O)c1c(-c2ccccc2)[nH]c2ccccc12 30.8%
O=C(Nc1cccc(S(=O)(=O)N2CCOCC2)c1)c1ccco1 48.2% [at 10 µM]
O=C(Nc1ccc2c(c1)OCO2)C1CCN(c2ccc(S(=O)(=O)N3CCOCC3)cc2)CC1 43% [at 10 µM]
O=C(CC1SC(=NCc2ccccc2)NC1=O)Nc1ccccc1 (configuration not stated) 150% [at 10 µM]
O=C(CC1CC1)N[C@@H]1CC[C@H](CCNS(=O)(=O)c2ccc(Cl)cc2)O[C@H]1CO 46%
COc1cc(Cn2c(N)c(C#N)c3nc4ccccc4nc32)cc(OC)c1 -2.36%
COC(=O)CSc1nc(-c2ccccc2)cc(-c2ccco2)c1C#N 54.5%
CCC(C)(C)n1nnnc1CN(Cc1ccc(Cl)cc1)Cc1ccco1 142%
O=C(/C=C/Sc1ncn[nH]1)c1ccc(Cl)cc1 -92.8%
Cc1sc(NC(=O)c2cccs2)nc1-c1ccccc1 121%
CN1CCN(C(=O)CSc2nc(-c3cccs3)cc(-c3cccs3)c2C#N)CC1 84.6%
CC(=O)c1ccc(OCC(=O)OCC(=O)Nc2sccc2C(N)=O)cc1 164%
CCOC(=O)c1c(NC(=O)CSc2cn(CC)c3ccccc23)sc2c1CCC2 96.8%
CCOC(=O)c1nc(S(C)(=O)=O)ncc1Cl 158%
O=C(c1ccc(NC(=O)C2(c3ccccc3)CCOCC2)cc1)N1CCOCC1 45.2%
CCOC(=O)c1c(NC(=O)c2ccoc2C)sc2c1CCC2 24.4%
CC1CCCN(Cc2c(O)ccc3c(=O)c(-c4nc5ccccc5s4)c(N)oc23)C1 (configuration not stated) 61.7%
CC(C)NC(=O)NCC[C@H]1CC[C@H](NC(=O)c2ccc(F)cc2)[C@H](CO)O1 28.9%
Cc1ccccc1S(=O)(=O)NCC[C@@H]1CC[C@H](NC(=O)C2CCOCC2)[C@@H](CO)O1 36.8%
CCC(C)(CC(=O)O)CC(=O)Nc1cc(C(F)(F)F)cc(C(F)(F)F)c1 (configuration not stated) 16.3%
COc1ccc(-c2nc3c(C)cc(Br)cn3c2Cc2ccc(C)cc2)cc1OC 73.4%
COc1cc(C)c(CN2CCN(S(=O)(=O)c3ccc(Cl)s3)CC2)cc1OC 148%
O=C(CN1CCC(n2nnc3cc(F)ccc32)CC1)Nc1ccc2c(c1)CCC2 90.9%
CCOC(=O)C1=C[C@@H](C(C)(C)C)N(S(=O)(=O)c2ccc(C)cc2)[C@H]1c1cccc2ccccc12 111%
Cc1ccccc1S(=O)(=O)N[C@@H]1CC[C@@H](CCn2cc(Cc3ccccc3)nn2)O[C@H]1CO 26.9%
CC(C)(C)C(=O)Nc1sc2c(c1-c1nc3ccccc3[nH]1)CCCC2 40.8%
CC(Sc1nc2ccccc2s1)C(=O)NC1CCCc2ccccc21 (configuration not stated) 53.7%
Cc1ccc(CNC(=O)C2CC(c3ccc([N+](=O)[O-])cc3)=NO2)cc1 (configuration not stated) 98.5%
Cc1coc2cc3oc(=O)c(CCC(=O)NC4CC4)c(C)c3cc12 136%
Cc1ccccc1-c1ccc([C@@H]2[C@H](CO)N3CCCCN(C(=O)Nc4cccc(F)c4)C[C@@H]23)cc1 94.7%
CCOc1ccc(N(C)S(=O)(=O)c2cc(-c3cc(C)no3)ccc2OC)cc1 116%
CCOC(=O)c1ccccc1NS(=O)(=O)c1ccc(OCC)cc1 124%
COc1ccc(NC(=O)CSC2CC(=O)N(c3ccc4c(c3)OCCO4)C2=O)cc1 (configuration not stated) 52.1%
COc1ccc(N(C(=O)c2snc(C(N)=O)c2N)C(C(=O)NC2CCCC2)c2ccco2)c(OC)c1 (configuration not stated) 65.8%
CC(C)C(OC(=O)c1cccs1)C(=O)NC1CCCCC1 (configuration not stated) 62.8%
COc1ccc(N(C(=O)c2snc(C(N)=O)c2N)C(C(=O)NC2CCCCC2)c2ccc(C)o2)cc1 (configuration not stated) 66%
COc1ccc(N(C(=O)c2csnn2)C(C(=O)NC2CCCC2)c2cccs2)cc1 (configuration not stated) 79.9%
COc1ccc(N(C(=O)c2snc(C(N)=O)c2N)C(C(=O)NC2CCCCC2)c2ccc(F)cc2)c(OC)c1 (configuration not stated) 53.7% [at 10 µM]
C[C@@H]1CN([C@H](C)CO)C(=O)c2c(c3ccccc3n2C)-c2ccccc2CO[C@@H]1CN(C)C(=O)c1ccc(F)cc1 205%
Oc1ccc(Nc2nnc(-c3ccc(O)cc3)c3ccccc23)cc1 115% [at 10 µM]
O=C(CC1SC(=Nc2ccc3c(c2)OCCO3)NC1=O)Nc1ccc(F)cc1F (configuration not stated) 132%
CCOC(=O)C1=C[C@@H](C(C)(C)C)N(S(=O)(=O)c2ccc(C)cc2)[C@H]1c1ccccc1 74.6%
CC(C)(C)n1nnnc1CN(Cc1ccc(F)cc1)Cc1ccco1 77.5%
CCOC(=O)c1c(CN2CCN(CC#N)CC2)n(C)c2cc(Br)c(OC)cc12 122% [at 10 µM]
CCOC(=O)c1c(C)n(C)c2ccc(OCC(O)Cn3nc(C)c(Br)c3C)cc12 (configuration not stated) 47.7%
